# Compound activity: PubChem, Broad Institute
# The list is not random: actives were taken first. Their share in the collection is about 2.1%.
# F508del corr – CFTR F508del correction in bronchial cells | CFBE cells, YFP halide quenching; stimulated with forskolin plus potentiator P3; % fluorescence drop versus neutral controls | activity (quench increase), % at 7.58 µM | actives 0.36% (n = 350,000) | AID 720511;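 active = mean added fluorescence quench of at least 8% versus neutral control, with both replicates also reaching 8%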;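 note: cells transiently co-express mutant CFTR-F508del with the halide-sensitive YFP; corrector assay measuring rescue of mutant channel to the surface after 24 h compound exposure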
# ARNT-TACC3 inh – disruptors of human ARNT/TACC3 interaction. inhibition, % at 9.99 µM. AID 623870. AlphaScreen His-ARNT PAS-B/GST-TACC3 binding, luminescence; TACC3 fragment carries E629A point mutation. Q9Y6A5. actives 0.66% (n = 390,000);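 active = mean inhibition of replicates at least 50% and at least half of replicates each reaching 50%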;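 note: 0% = complete ARNT plus TACC3 wells and 100% = ARNT alone without TACC3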
# ERAP1 HTS inh – ERAP1 (human) enzyme inhibition. Q9NZ08. recombinant ERAP1, Leu-AMC fluorescence, 60 min. actives 0.15% (n = 340,000). inhibition, % at 10.7 µM;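 active = mean replicate inhibition of at least 30%, or all replicates individually reaching that 30% level; inactive = mean below 30% and not every replicate reaching it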;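 note: 0% = neutral control wells and 100% = L-leucinethiol positive control wells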
# Target sequence (Q9NZ08 whole entry, looked up): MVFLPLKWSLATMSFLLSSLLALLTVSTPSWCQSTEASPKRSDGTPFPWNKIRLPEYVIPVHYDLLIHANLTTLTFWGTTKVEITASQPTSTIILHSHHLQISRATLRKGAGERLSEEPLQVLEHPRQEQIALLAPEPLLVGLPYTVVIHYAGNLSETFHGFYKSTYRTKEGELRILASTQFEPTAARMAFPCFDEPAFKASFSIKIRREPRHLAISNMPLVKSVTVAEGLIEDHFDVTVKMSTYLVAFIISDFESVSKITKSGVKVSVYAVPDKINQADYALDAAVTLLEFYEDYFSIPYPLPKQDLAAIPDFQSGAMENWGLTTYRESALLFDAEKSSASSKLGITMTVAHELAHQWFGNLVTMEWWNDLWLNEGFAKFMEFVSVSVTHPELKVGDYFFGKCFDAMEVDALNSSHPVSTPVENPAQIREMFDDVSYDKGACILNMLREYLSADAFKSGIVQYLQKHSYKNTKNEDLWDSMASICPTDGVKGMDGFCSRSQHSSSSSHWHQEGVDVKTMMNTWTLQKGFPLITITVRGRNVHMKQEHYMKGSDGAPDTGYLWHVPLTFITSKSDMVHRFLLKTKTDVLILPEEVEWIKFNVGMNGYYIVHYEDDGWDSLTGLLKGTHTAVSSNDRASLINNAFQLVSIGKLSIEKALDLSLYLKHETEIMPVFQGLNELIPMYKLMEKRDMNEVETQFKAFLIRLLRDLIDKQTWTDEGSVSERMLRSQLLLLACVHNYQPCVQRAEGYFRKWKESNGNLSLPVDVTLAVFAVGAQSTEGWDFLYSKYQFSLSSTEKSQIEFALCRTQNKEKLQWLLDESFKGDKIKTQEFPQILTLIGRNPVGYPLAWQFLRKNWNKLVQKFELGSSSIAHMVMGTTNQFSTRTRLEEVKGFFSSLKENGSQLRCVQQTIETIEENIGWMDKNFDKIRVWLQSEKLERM
# PvdQ acylase – P. aeruginosa PvdQ acylase inhibition. actives 0.063% (n = 340,000). purified PvdQ acylase, fluorescence plate reader. AID 488965. inhibition, % at 10 µM; in the data active = inhibition above about 30%, passing the limit was not always enough;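 note: 0% = vehicle neutral wells and 100% = reference inhibitor wells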
# Ecoli rRNA inh – selective bacterial rRNA inhibition in E. coli | actives 1.6% (n = 350,000) | E. coli WT GFP vs humanized-ribosome RFP mutants, fluorescence, 24 h; active compounds read low; DMSO median 0, no signal -100 | GFP signal change (wild-type ribosome), % (no concentration beside the values);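 active = significant combined selectivity score with lowered wild-type GFP, culture density cut under 30%, mutant RFP and density less affected; inactive = any of these conditions unmet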
# * marks the source's active call; other numbers are inactive results; · = not tested or not shown; + = active, no number.
SMILES,F508del corr,ARNT-TACC3 inh,ERAP1 HTS inh,PvdQ acylase,Ecoli rRNA inh
CCn1cc(/C=C(\NC(=O)c2ccc(OC)cc2)C(=O)N2CCN(C)CC2)c2ccccc21,-2,48*,4,-9,-4
COC(=O)c1c(CC[C@@H](CO)NC(=O)N[C@H](Cc2ccccc2)Cn2cc(-c3ccccc3N)nn2)oc(C(C)=O)c1C(=O)OC,-1,·,-1,·,·
O=C(COc1ccccc1)N1c2ccccc2Sc2ccccc21,-5,-10,0,5,-34*
Cc1n(CC(=O)c2ccc(F)cc2)c2ccccc2[n+]1C,2,-1,1,7,16
C[C@H](CO)N1C[C@H](C)[C@H](CN(C)S(=O)(=O)c2cccs2)Oc2c(NC(=O)CCCCCC(=O)Nc3ccccc3N)cccc2C1=O,2,·,2,·,-7
O=C(CSc1ccc2nnc(-c3ccccn3)n2n1)Nc1ccccc1C(F)(F)F,2,52*,3,13,13
Cc1ccccc1-c1ccc([C@H]2[C@@H](CO)N3CCCCN(S(C)(=O)=O)C[C@H]23)cc1,1,-2,-1,·,-5
CC1CCN(C(=O)C2COc3ccccc3O2)CC1 (stereo not given),16*,·,1,-15,6
COc1ccccc1C#CC1=CC(=O)CC(C)(C)C1,-3,·,·,·,-23*
CCOC(=O)c1c(NC(=O)COC(=O)c2ccccn2)sc2c1CCC2,-2,-3,-1,-4,-18*
COc1ccc(-c2cc(-c3cc(F)ccc3O)[nH]n2)cc1OC,0,1,1,-5,-33*
CC(=O)Nc1ccc(Oc2ncccn2)cc1,·,-2,·,6,·
CCCOC(=O)c1cccc(NC(=O)COc2ccc([N+](=O)[O-])cc2)c1,4,-23,2,-8,-21*
Cc1noc(C)c1NC(=O)Nc1ccc2c(c1)C(=O)N([C@@H](C)CO)C[C@@H](C)[C@H](CN(C)Cc1ccc(Cl)c(Cl)c1)OCCCC[C@@H](C)O2,2,21,-2,·,1
COc1cccc(S(=O)(=O)Nc2ccc3c(c2)OC[C@@H](C)N(C(=O)Cc2cccnc2)C[C@H](C)[C@@H](OC)CN(C)C3=O)c1,-1,10,·,·,2
COc1ccc2c(c1OC)C(=O)OC2,-3,0,-2,15,4
C=CCn1c(SCCN2C(=O)c3ccccc3C2=O)nc2scc(-c3ccc(F)cc3)c2c1=O,0,55*,-1,-5,2
CCOc1ncccc1C(=O)OCC(=O)Nc1ccc(C)c(S(=O)(=O)N2CCOCC2)c1,·,-4,20,-11,-17
CNC(=O)C[C@@H]1CC[C@H]2[C@@H](COc3ccc(NC(=O)c4cnccn4)cc3C(=O)N2C)O1,1,0,·,·,5
CCCCNC(=O)C(=O)Nc1ccc2c(c1)N(S(=O)(=O)c1cccs1)CCC2,11*,·,-2,·,2
COc1ccc(OC)c(N/C(N)=N/c2nc(C)cc(C)n2)c1,8.9*,15,1,-15,9
Cc1ccccc1/C=C/c1cc[n+](C)cc1,-2,-6,31*,-15,10
COc1ccc(NC(=O)Nc2ccc3c(c2)C(=O)N([C@H](C)CO)C[C@@H](C)[C@H](CN(C)S(=O)(=O)c2ccc(Cl)cc2)OCCCC[C@H](C)O3)cc1,-3,-1,3,·,-2
C[C@H]1CN([C@@H](C)CO)C(=O)c2cc(NC(=O)c3ccncc3)ccc2O[C@@H]1CN(C)Cc1ccccc1,0,-14,-3,·,2
C[C@@H]1CN([C@@H](C)CO)C(=O)c2cc(NC(=O)Nc3ccccc3)ccc2O[C@@H](C)CCCCO[C@@H]1CN(C)C(=O)CCCN(C)C,2,-2,-1,·,1
SMILES,F508del corr,ARNT-TACC3 inh,ERAP1 HTS inh,PvdQ acylase,Ecoli rRNA inh
CN(C)c1ccc(C=C2C(=O)OC(C)(C(C)(C)C)OC2=O)cc1 (stereo not given),·,+,·,9,·
COc1cc(C=NO)nc(-c2ccccn2)c1,3,59*,3,-21,-28
C[C@@H]1CN([C@H](C)CO)C(=O)c2cc(NC(=O)c3ccncc3)ccc2O[C@@H](C)CCCCO[C@H]1CN(C)S(=O)(=O)c1cn(C)cn1,1,-7,2,·,-1
O=S(=O)(c1ccc(Br)cc1)c1nc(-c2ccco2)oc1NCCCn1ccnc1,1,64*,-1,-6,-3
COc1ccc(S(=O)(=O)N(C)C[C@H]2OCCCC[C@@H](C)Oc3ccc(NC(=O)Nc4c(C)noc4C)cc3C(=O)N([C@H](C)CO)C[C@@H]2C)cc1,-1,-7,9,·,2
CO[C@@H]1CN(C)C(=O)c2ccc(NS(=O)(=O)c3cccc(C)c3)cc2OC[C@@H](C)NC[C@@H]1C,·,·,·,·,2
O=C(CN1CCOCC1)NCC[C@@H]1CC[C@@H](NC(=O)Nc2ccc(C(F)(F)F)cc2)[C@@H](CO)O1,-1,·,·,·,2
CC(C)CCN1C(=O)c2ccccc2C1c1nnnn1Cc1ccccc1 (stereo not given),0,·,·,·,-18
COc1ccccc1NC(=O)c1c(C)nn(-c2ccccc2)c1Cl,0,2,-2,-11,-36*
Cc1c(C)c2ccc(O)c(CN3CCN(C)CC3)c2oc1=O,2,5,31*,2,8
Cc1ccc(C(C)(c2ccc(N)cc2)c2ccc(N)cc2)cc1,1,1,4,2,-39*
COc1ccc(-c2nc(-c3cccc(C)c3)no2)cc1OC,10*,-11,1,3,·
O=C([C@@H]1[C@@H](CO)[C@@H]2Cn3c(cccc3=O)[C@@H]2N1CC1CC1)N1CCc2ccccc2C1,0,-2,-2,·,-3
c1ccc(CNc2ncnc3ccccc23)cc1,1,-5,2,-7,·
C[C@@H]1CCCCO[C@@H](CN(C)Cc2ccncc2)[C@H](C)CN([C@@H](C)CO)C(=O)c2cc(NS(=O)(=O)c3ccc(F)cc3)ccc2O1,1,-6,-2,·,1
COC(=O)c1cn(C(=O)c2ccc(C)cc2C)c2ccccc12,11*,2,2,6,1
Cc1c(C(=O)NN)nn(-c2ccc(Cl)cc2)c(=O)c1C#N,1,1,-2,11,-16*
COC(=O)C1=C(C)N(Cc2ccccc2C(F)(F)F)C(=NCc2ccccc2)NC1c1cccc(C(F)(F)F)c1 (stereo not given),2,·,1,·,-35
C[C@H](CO)N1C[C@H](C)[C@H](CN(C)Cc2ccc3c(c2)OCO3)OCCCC[C@H](C)Oc2ccc(NS(=O)(=O)c3cccs3)cc2C1=O,1,3,·,·,1
C[N+]1(CC(=O)OCCCC2CCCCC2)CCCC1,-4,2,108*,4,13
O=C(C[C@@H]1C[C@@H]2c3cc(NC(=O)NC4CCCC4)ccc3O[C@@H]2[C@@H](CO)O1)NCc1cccnc1,1,·,-3,·,2
Nc1nc(-c2ccc(-c3ccccc3)cc2)cs1,1,-6,2,-4,-25*
C[C@H](CO)N1C[C@H](C)[C@@H](CN(C)S(=O)(=O)c2ccc(Cl)cc2)Oc2c(NS(=O)(=O)c3ccc(F)cc3)cccc2C1=O,2,-5,1,·,0
